In PubChem BioAssay:
The source made the active and inactive calls. No rule for the calls is given here.

target: Pantothenate synthetase (Mycobacterium tuberculosis (strain ATCC 25618 / H37Rv)) (UniProt P9WIL5); assay: Recombinant Mtb pantothenate synthetase (PanC) inhibitors, coupled enzyme, confirmatory (AID 375); conditions: coupled enzyme assay; at 10 µM, stronger effect = higher value;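 also: 0% = full reaction with vehicle and 100% = no enzyme background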
Sequence (P9WIL5 whole entry, looked up): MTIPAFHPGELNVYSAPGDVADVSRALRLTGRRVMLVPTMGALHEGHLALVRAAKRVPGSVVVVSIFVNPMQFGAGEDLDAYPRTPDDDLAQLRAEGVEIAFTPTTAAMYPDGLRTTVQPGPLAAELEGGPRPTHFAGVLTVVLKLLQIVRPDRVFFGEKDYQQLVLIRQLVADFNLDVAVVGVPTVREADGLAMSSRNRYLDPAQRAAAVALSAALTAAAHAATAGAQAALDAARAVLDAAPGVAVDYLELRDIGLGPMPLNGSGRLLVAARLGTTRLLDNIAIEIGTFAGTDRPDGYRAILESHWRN

Row | SMILES | inhibition
1 | O=C(Nc1ccc2c(c1)OCO2)OCc1ccccc1 | 0% (inactive)
2 | CCOc1ccc2[nH]c(=O)c(CN(Cc3ccccc3)C(=O)N3CCCC3)cc2c1 | 6% (inactive)
3 | N[C@@H](Cc1cc(I)c(Oc2ccc(O)c(I)c2)c(I)c1)C(=O)O | 0% (inactive)
4 | COc1ccc(NC(=O)CSc2nc3c(c(=O)n2-c2ccccc2OC)SCC3)cc1 | 3% (inactive)
5 | Cc1cc(NC(=O)CCCN2C(=O)c3cccnc3C2=O)no1 | 0% (inactive)
6 | CN1C(=O)C(O)(CC(=O)c2ccccc2O)c2cc(Br)ccc21 (stereo not given) | 0% (inactive)
7 | Cc1ccc(C)c(NC(=O)CSc2nnc(-c3ccccc3)o2)c1 | 5% (inactive)
8 | Cc1ccc(CN2C(=O)CCC2C(=O)NCC2CCCO2)cc1 (stereo not given) | 3% (inactive)
9 | Cc1ccc(S(=O)(=O)Cc2ccc(C(=O)NCCCN3CCN(C)CC3)o2)cc1 | 1% (inactive)
10 | CCOC(=O)C(C(C)=O)c1nc(C)nc2c1nnn2Cc1ccccc1Cl (stereo not given) | 0% (inactive)
11 | O=c1cc(CN2CCN(c3ccc(F)cc3)CC2)nc2sccn12 | 0% (inactive)
12 | CCOC(=O)C1CCN(C(c2cc3cc(C)cc(C)c3[nH]c2=O)c2nnnn2C2CCCCC2)CC1 (stereo not given) | 0% (inactive)
13 | CCN(CC(=O)Nc1ccc2c(c1)OCCO2)Cc1cc(=O)oc2cc(C)c(C)cc12 | 0% (inactive)
14 | Cc1cc2c(cc1C)C(=O)NC(C)(C)C2 | 0% (inactive)
15 | CCOc1ccccc1N1CC(O)=C(c2nc3ccccc3s2)C1=N | 9% (inactive)
16 | Cc1cc(C(=O)NCCN2CCCCC2C)n(-c2ccccc2)n1 (stereo not given) | 0% (inactive)
17 | O=P1(O)C=C(c2ccccc2)NC(c2ccccc2)=C1 | 0% (inactive)
18 | CCCc1cn(S(=O)(=O)c2ccc(OC)cc2OC)nc1N | 0% (inactive)
19 | O=C1c2ccccc2S(=O)(=O)N1CC(O)Cn1c2ccccc2c2ccccc21 (stereo not given) | 0% (inactive)
20 | CCOC(=O)C1CCN(C(=O)COc2ccc(S(=O)(=O)NC(C)C)cc2Cl)CC1 | 0% (inactive)

Row | SMILES | inhibition
21 | CCc1nnc2n1N=C(c1ccc(-c3ccc(Cl)cc3Cl)o1)CS2 | 3% (inactive)
22 | CC(=O)OC(C(=O)NC1CCCCC1)c1ccncc1 (stereo not given) | 10% (inactive)
23 | CCOCCCNC(=O)CN1CCN(Cc2ccccc2C)C1=O | 5% (inactive)
24 | Cc1noc(C)c1S(=O)(=O)N1CCN(Cc2ccc3c(c2)OCO3)CC1 | 0% (inactive)
25 | CC1CC(C)CN(CC(=O)Nc2ccc(S(N)(=O)=O)cc2)C1 (stereo not given) | 0% (inactive)
26 | COc1cccc(N2CCN(Cc3nc(N)nc(Nc4ccccc4)n3)CC2)c1 | 0% (inactive)
27 | CCc1ccccc1N1CC23C=CC(O2)C(C(=O)O)C3C1=O (stereo not given) | 0% (inactive)
28 | Cc1cc2oc(=O)cc(C)c2c(=O)o1 | 4% (inactive)
29 | O=C(Cc1c[nH]c2ccccc12)N1CCc2ccccc21 | 3% (inactive)
30 | C[C@]12CC[C@@H]3c4ccc(O[C@@H]5O[C@H](C(=O)O)[C@@H](O)[C@H](O)[C@H]5O)cc4CC[C@H]3[C@@H]1C[C@@H](O)[C@@H]2O | 14% (inactive)
31 | CCOC(=O)N1CCN(C(=O)c2ccc3nc4ccsc4c(=O)n3c2)CC1 | 2% (inactive)
32 | O=C(O)CC1NC(=O)N(c2ccccc2)C1=O (stereo not given) | 0% (inactive)
33 | O=C(O)CSc1ccc2ccccc2n1 | 5% (inactive)
34 | O=c1[nH]c(=O)n([C@H]2C[C@H](O)[C@@H](CO)O2)cc1F | 0% (inactive)
35 | COc1cccc(-c2nnc(NC(C)=O)o2)c1 | 0% (inactive)
36 | COc1ccc2c(c1OC)C(=O)N(c1ccc3c(c1)CCC3)C2=O | 2% (inactive)
37 | Cc1ccc(NC(=O)CC2C(=O)NC3CCCCC3N2C(=O)c2ccc(F)cc2)cc1C (stereo not given) | 4% (inactive)
38 | Cc1cc2c(c(=O)o1)C(C13C=CC(CC1)C3)C(C#N)=C(N)O2 (stereo not given) | 0% (inactive)
39 | CCOc1ccccc1N1CCN(c2nc3ccccc3nc2C(C#N)C(=O)OC)CC1 (stereo not given) | 5% (inactive)
40 | CCCC(=O)Nc1ccc(C(=O)O)cc1NC(=O)CCC | 0% (inactive)
